# Measured values from article PMC9911399, “Two distinct binding modes provide the RNA-binding protein RbFox with extraordinary sequence specificity”.
# Substitutions are numbered along the chain they refer to; changes in the protein carry UniProt numbers. In all, about 16,000 sequences were measured (“ka relative to ugcaugu”: median about 0.096, highest 2% from about 0.35 on). The full list was thinned out, with the highest values kept by preference.
# T1: RBFOX1 RRM RbFoxmut (Fox-RRM*) (Homo sapiens, UniProt Q9NWB1 109-208, R118D;E147R;N151S;E152T)
# T1 sequence: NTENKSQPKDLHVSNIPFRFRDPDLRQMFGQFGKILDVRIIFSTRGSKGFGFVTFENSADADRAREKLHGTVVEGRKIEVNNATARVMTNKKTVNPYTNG
# B1: CCAAUUG (DNA:RNA)
# RNA: GGGAGACCGGAAUUCAGAUUGUCCCCAAUUGUUAAAUCCCGUCGUAGCCACCA
# DNA 1: CAATCTGAATTCCGGTCTCCC
# DNA 2: TGGTGGCTACGACGGGATT
# B2: GUGGUAG (DNA:RNA)
# RNA: B1 RNA with C25G, C26U, A27G, A28G, U30A
# DNA 1: CAATCTGAATTCCGGTCTCCC
# DNA 2: TGGTGGCTACGACGGGATT
# B3: UUUUCUG (DNA:RNA)
# RNA: B1 RNA with C25U, C26U, A27U, A28U, U29C
# DNA 1: CAATCTGAATTCCGGTCTCCC
# DNA 2: TGGTGGCTACGACGGGATT
# B4: UCCUCCG (DNA:RNA)
# RNA: B1 RNA with C25U, A27C, A28U, U29C, U30C
# DNA 1: CAATCTGAATTCCGGTCTCCC
# DNA 2: TGGTGGCTACGACGGGATT
# B5: GCCCAGU (DNA:RNA)
# RNA: B1 RNA with C25G, A27C, A28C, U29A, U30G, G31U
# DNA 1: CAATCTGAATTCCGGTCTCCC
# DNA 2: TGGTGGCTACGACGGGATT
# B6: GGGGUCG (DNA:RNA)
# RNA: B1 RNA with C25G, C26G, A27G, A28G, U30C
# DNA 1: CAATCTGAATTCCGGTCTCCC
# DNA 2: TGGTGGCTACGACGGGATT
# B7: CGGGGGG (DNA:RNA)
# RNA: B1 RNA with C26G, A27G, A28G, U29G, U30G
# DNA 1: CAATCTGAATTCCGGTCTCCC
# DNA 2: TGGTGGCTACGACGGGATT
# B8: CGGGUUG (DNA:RNA)
# RNA: B1 RNA with C26G, A27G, A28G
# DNA 1: CAATCTGAATTCCGGTCTCCC
# DNA 2: TGGTGGCTACGACGGGATT
# B9: GGGGUUG (DNA:RNA)
# RNA: B1 RNA with C25G, C26G, A27G, A28G
# DNA 1: CAATCTGAATTCCGGTCTCCC
# DNA 2: TGGTGGCTACGACGGGATT
# B10: GGGUCCG (DNA:RNA)
# RNA: B1 RNA with C25G, C26G, A27G, A28U, U29C, U30C
# DNA 1: CAATCTGAATTCCGGTCTCCC
# DNA 2: TGGTGGCTACGACGGGATT
# B11: CACCGGG (DNA:RNA)
# RNA: B1 RNA with C26A, A27C, A28C, U29G, U30G
# DNA 1: CAATCTGAATTCCGGTCTCCC
# DNA 2: TGGTGGCTACGACGGGATT
# B12: CGGGUCG (DNA:RNA)
# RNA: B1 RNA with C26G, A27G, A28G, U30C
# DNA 1: CAATCTGAATTCCGGTCTCCC
# DNA 2: TGGTGGCTACGACGGGATT
# B13: GGGGGGG (DNA:RNA)
# RNA: B1 RNA with C25G, C26G, A27G, A28G, U29G, U30G
# DNA 1: CAATCTGAATTCCGGTCTCCC
# DNA 2: TGGTGGCTACGACGGGATT
# B14: CGGUUGA (DNA:RNA)
# RNA: B1 RNA with C26G, A27G, A28U, U30G, G31A
# DNA 1: CAATCTGAATTCCGGTCTCCC
# DNA 2: TGGTGGCTACGACGGGATT
# B15: GGGUUGA (DNA:RNA)
# RNA: B1 RNA with C25G, C26G, A27G, A28U, U30G, G31A
# DNA 1: CAATCTGAATTCCGGTCTCCC
# DNA 2: TGGTGGCTACGACGGGATT
# B16: GUCGGGG (DNA:RNA)
# RNA: B1 RNA with C25G, C26U, A27C, A28G, U29G, U30G
# DNA 1: CAATCTGAATTCCGGTCTCCC
# DNA 2: TGGTGGCTACGACGGGATT
# B17: GGGUUAA (DNA:RNA)
# RNA: B1 RNA with C25G, C26G, A27G, A28U, U30A, G31A
# DNA 1: CAATCTGAATTCCGGTCTCCC
# DNA 2: TGGTGGCTACGACGGGATT
# B18: UAAGAGC (DNA:RNA)
# RNA: B1 RNA with C25U, C26A, A28G, U29A, U30G, G31C
# DNA 1: CAATCTGAATTCCGGTCTCCC
# DNA 2: TGGTGGCTACGACGGGATT
# B19: GACCGCG (DNA:RNA)
# RNA: B1 RNA with C25G, C26A, A27C, A28C, U29G, U30C
# DNA 1: CAATCTGAATTCCGGTCTCCC
# DNA 2: TGGTGGCTACGACGGGATT
# B20: GCACUUC (DNA:RNA)
# RNA: B1 RNA with C25G, A28C, G31C
# DNA 1: CAATCTGAATTCCGGTCTCCC
# DNA 2: TGGTGGCTACGACGGGATT
# Molecular target: T1, RBFOX1 RRM RbFoxmut (Fox-RRM*)
# Experiment: EMSA; HiTS-Eq, 1 nM pool, 10 min; buffer printed only for the single-RNA assays: 10 mM Tris pH 7.5, 150 mM NaCl, 3.4 mM EDTA, 0.001% NP-40, 30 C
# Settings: tags: His6 N-terminal (pET28a); label: 5' 32P
# Method in brief: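 Purified RbFox RRM (wild type or mutant) was equilibrated for 10 min in 50 µL with 1 nM of a 5′-radiolabelled pool of RNA with 7 randomized nucleotides, its flanks annealed to DNA oligonucleotides, across increasing protein concentrations. Free RNA was separated by 8% native PAGE, excised, reverse-transcribed, PCR-barcoded and sequenced on an Illumina HiSeq 2500. Relative association constants came from read-count changes of each variant against the control reaction, normalised to the cognate motif.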
row,Binder,binding signal
1,B1,0.0976 KA relative to UGCAUGU
2,B2,0.181 KA relative to UGCAUGU
3,B3,0.0689 KA relative to UGCAUGU
4,B4,0.0609 KA relative to UGCAUGU
5,B5,0.102 KA relative to UGCAUGU
6,B6,0.357 KA relative to UGCAUGU
7,B7,0.0805 KA relative to UGCAUGU
8,B8,0.66 KA relative to UGCAUGU
9,B9,0.609 KA relative to UGCAUGU
10,B10,0.238 KA relative to UGCAUGU
11,B11,0.0671 KA relative to UGCAUGU
12,B12,0.259 KA relative to UGCAUGU
13,B13,0.0675 KA relative to UGCAUGU
14,B14,0.139 KA relative to UGCAUGU
15,B15,0.356 KA relative to UGCAUGU
16,B16,0.101 KA relative to UGCAUGU
17,B17,0.0954 KA relative to UGCAUGU
18,B18,0.0654 KA relative to UGCAUGU
19,B19,0.101 KA relative to UGCAUGU
20,B20,0.0473 KA relative to UGCAUGU
